Test results: PubChem BioAssay (NCI)
The panel holds about 83,000 compounds, 20% with a hit somewhere; the sample as a whole holds those more often.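 Testing used 96-well plates and a 48-hour single-concentration exposure. Example: -40 means 40% of the starting cells died.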 Values without a mark were called inactive. The source made the active and inactive calls. Rule for the calls: active = growth percent below 10; inactive = the rest.

What was measured:
Assay in all cases: NCI-60 one-dose screen, 48 h (100 = growth as untreated, 0 = no growth, -100 = all killed)
Conditions in all cases: 10 µM unless noted
[1] = tested on: SK-MEL-2 melanoma
[2] = tested on: SN12C renal
[3] = tested on: UO-31 renal
[4] = tested on: TK-10 renal
[5] = tested on: ACHN renal
[6] = tested on: CAKI-1 renal
[7] = tested on: A498 renal
[8] = tested on: CCRF-CEM leukemia
[9] = tested on: MOLT-4 leukemia
[10] = tested on: EKVX NSCLC

| SMILES | growth [1] | growth [2] | growth [3] | growth [4] | growth [5] | growth [6] | growth [7] | growth [8] | growth [9] | growth [10] |
| --- | --- | --- | --- | --- | --- | --- | --- | --- | --- | --- |
| c1ccc(-c2nc3sc(-c4ccccc4)cn3n2)cc1 | 94.7% | 79.5% | 46.9% | 127% | 85.5% | 90.8% | 86% | 86.8% | 88.6% | – |
| Cc1cccc2c3c(sc12)C(c1ccc(Cl)cc1)C(C#N)=C(N)O3 (centres undefined) | – | 25.2% | 39% | 71.7% | 25.2% | 8.51% (active) | -6.58% (active) | 13.2% | 11.9% | 44.5% |
| N#Cc1c(-c2ccc(Cl)cc2)nc(NCCO)[nH]c1=O | 94.4% | 96.2% | 74.5% | 97.9% | 101% | 94.2% | 125% | 113% | 99.5% | – |
| Cn1cc(-c2ccc3cc(-c4ccc(CC(=O)Nc5cc(C(C)(C)C)nn5C)cc4)cnc3c2)cn1 | -38.4% (active) | 5.18% (active) | 1.27% (active) | 15.8% | 3.05% (active) | 0.564% (active) | -18.5% (active) | 23% | 13.2% | – |
| CSc1ncccc1C(=O)OCC(=O)Nc1oc(C)c2c(C)n[nH]c(=O)c12 | 92.5% | 103% | 91.7% | 102% | 106% | 112% | 116% | 79% | 99.4% | – |
| CC(=O)OC[C@H]1OC(Sc2sc(C(=O)c3ccc(C)cc3)c(N)c2-c2nc3ccccc3s2)[C@H](OC(C)=O)[C@@H](OC(C)=O)[C@@H]1OC(C)=O (some centres undefined) | 93.6% | 41.9% | 25.7% | 99.3% | 23.1% | 53.7% | 98.9% | 60.5% | 80% | – |
| COc1ccc2c(c1)C(C)Cc1c(ncnc1-n1c(C)nc3ccccc31)N2C (centres undefined) | 33.9% | 35.8% | 37.3% | – | 51.4% | 25.2% | -9.67% (active) | 18.3% | 20.6% | – |
| CCOc1c(B(O)O)cccc1-c1nc2ccc3[nH]ncc3c2c2c1CCCC2 | 113% | 62.7% | 29.9% | 19.7% | 51.1% | -26.9% (active) | 61.8% | 44% | 28.8% | – |
| Brc1c[n+](Cc2ccc3ccccc3c2)cn1Cc1ccc2ccccc2c1 | 17.3% | 37.6% | 77.4% | 43.6% | 90.6% | 38.4% | -0.664% (active) | 5.13% (active) | 12.6% | – |
| Cc1c(C(=O)N[C@@H](Cc2ccccc2)C(=O)C(=O)NCc2ccc(F)cc2)[nH]c2ccccc2c1=O | 108% | 78.9% | 106% | 107% | 97.8% | 96.9% | 75.8% | 103% | 87.5% | – |
| Cc1ccc(C(=O)NN2C(=O)CSC2c2ccc(Cl)cc2)cn1 (centres undefined) | – | 91.4% | 21.8% | – | 96.5% | 80.7% | 164% | 117% | 82.2% | 110% |
| Cc1ccc(C(CC(=O)O)c2c(C)[nH][nH]c2=O)cc1 (centres undefined) | – | 98.2% | 93% | 98.6% | 104% | 101% | 112% | 97.1% | 98.8% | 105% |
| CCN(CC)Cc1cc(Nc2c3ccc(Cl)cc3nc3ccc(OC)cc23)ccc1O | – | 56.6% | 34.2% | 96.6% | 59.7% | 69.8% | 77.2% | 60.4% | 22.6% | 76.2% |
| Cc1ccc(-c2nc(N3CCN(C(=O)c4ccc(OC(F)(F)F)cc4)CC3)c3ccccc3n2)cc1 | – | 90.5% | 53.7% | – | – | 69.8% | 63.7% | 75.3% | 56.8% | 88.5% |
| COc1cccc(/C=C2\C=C(c3ccccc3)N(Cc3ccccc3)C2=O)c1 | – | – | 41.2% | 88.5% | 48% | 55.1% | 16% | 62.2% | 59.1% | 39.3% |
| C#Cc1cccc(NC(=O)Nc2ccccc2NC(=O)CCl)c1 | – | -68.6% [8.25 µM] (active) | -97.7% [8.25 µM] (active) | -27.8% [8.25 µM] (active) | -84.1% [8.25 µM] (active) | -85.2% [8.25 µM] (active) | -93.4% [8.25 µM] (active) | 22.2% [8.25 µM] | 24.5% [8.25 µM] | 71.9% [8.25 µM] |
| O=C(/C=C/c1sc(Cl)nc1Cl)c1ccccc1 | – | 44.8% | 90.7% | 111% | 46.9% | 93.1% | 100% | 34.9% | 32.3% | 101% |
| O=C(Cc1ccc(F)c(Cl)c1)Nc1cc(C2(C(F)(F)F)CC2)nn1CC1CCCCC1 | – | 6.18% (active) | -3.33% (active) | 3.08% (active) | -7.99% (active) | -14.3% (active) | -33.2% (active) | 20.1% | 11.7% | 3.93% (active) |
| COc1cc(C(=O)N/N=C/c2cc3cc(OCc4ccccc4)ccc3nc2OC)cc(OC)c1OC | – | 87.9% | 81% | 72.1% | 95.2% | 98.2% | 95.6% | 65.9% | 62.5% | 85.4% |
| Brc1ccc2[nH]cc(-c3nc(-c4c[nH]c5ccncc45)cs3)c2c1 | – | -85.6% (active) | -83.9% (active) | -53% (active) | -95.5% (active) | -92.6% (active) | 55.9% | -23.3% (active) | -58.4% (active) | -67.7% (active) |
| COc1ccc2nc(NCCCNCCO)c3sc4ccc(F)cc4c(=O)c3c2c1 | – | 58.6% | 38.4% | – | 39.5% | 7.45% (active) | 25.9% | -20.8% (active) | -10.4% (active) | 61.1% |
| CN(C)CC#Cc1ccc2ncc(C#N)c(Nc3ccc(F)c(Cl)c3)c2c1 | – | 35.4% | 18% | 27.1% | 10.5% | 17.1% | -11.8% (active) | 81.7% | 53.7% | – |
| CCOC(=O)Cn1c(=O)c2c(c3ccccc3n2C)n2nnc(-c3ccccc3)c12 | – | 118% | 74.9% | 120% | 97.3% | 96.8% | 127% | 282% | 92.8% | 95.1% |
| CN1CCN(c2ccc(-c3cc4c(Nc5ccc(F)c(Cl)c5)ncnn4c3)cn2)CC1 | – | 90.5% | 88.2% | 76.7% | 82.6% | 96.3% | 86.7% | 42.9% | 93.6% | 100% |
